# Measured values published in the supplement of paper PMC6555819.
# Experiments:
# Assay in all cases: PBM binding z-score (relative to random genomic background probes); higher = stronger binding; sequences stand for … in GC…GCGATTGACAGCGTAGAATGAAGG
# [1] = test system: RARb homodimer (NR concentration 270 nM)
# How it was run: (§1)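 Binding z-scores were set against random background probes. The data came from custom Agilent 4×180K protein-binding microarrays carrying double-stranded probes with 34-nt variable regions, incubated 1 h with ligand-free nuclear receptor dimers. Partner-specific antibodies detected binding, and scanned fluorescence was regression-normalized.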
# [2] = test system: RARg:RXRa (NR concentration 270 nM, RXRa partner concentration 90 nM)
# How it was run: as §1
# [3] = test system: RARg homodimer (NR concentration 270 nM)
# How it was run: as §1
# [4] = test system: RXRa DBDmut IVT, anti-RXR (DBD mutation: RXRa K156A/R161A, NR concentration 90 nM)
# How it was run: as §1
# [5] = test system: RXRa homodimer (NR concentration 180 nM)
# How it was run: as §1
# [6] = test system: THRa:RXRa (NR concentration 90 nM, RXRa partner concentration 90 nM)
# How it was run: as §1
# [7] = test system: THRa homodimer (NR concentration 90 nM)
# How it was run: as §1
# [8] = test system: VDR homodimer (NR concentration 270 nM)
# How it was run: as §1
Sequence,PBM binding z-score [1],PBM binding z-score [2],PBM binding z-score [3],PBM binding z-score [4],PBM binding z-score [5],PBM binding z-score [6],PBM binding z-score [7],PBM binding z-score [8]
TCTTGTAGATCAAGCAGGCTAAGAAAGCCTGAGT,-0.885,-0.605,-0.521,0.402,-0.67,-0.805,-0.733,-0.349
TCTTGAAGATCAATAGAGGTTAAGAAAGTGCGCT,1.17,0.73,0.205,0.671,1.49,2.53,-0.674,-0.178
TCTCGGAGGACACGAAGGACAGAGCTTTCCAGAG,0.867,0.776,1.75,0.518,0.243,1.48,0.544,0.139
TAGCTTAGGTCATTGGGCCAGTATAGTACGCATC,3.1,4.29,4.56,2.23,3.26,3.37,2.15,1.36
TAGCCTAGGTCAGATCGGGCCAGAATACGCTATA,1.78,2.58,2.95,-0.569,1.29,4.06,-0.133,-0.288
GCTGCTAGGCCAGGTTGGTCAGCTAACGGGTACG,6.85e-05,-0.5,-0.124,-0.332,-0.773,-0.787,-1.23,-0.861
TCATATAGGTAAATGCTAGGTGAAACTCCGATCT,0.638,0.657,0.3,1.3,0.917,1.65,0.67,0.32
CGAACTAGGACATTGACAGGACAGTGAATAGTAA,0.469,0.496,0.642,0.451,-0.322,0.858,0.623,0.546
CTCGAAAGGTCGTGCTCAGGTGAGTATACCAAAC,2.75,5.07,3.86,2.05,4.63,4.17,1.08,1.2
GCTAGTTGGTCAGTAAAAAGTCACACACCGGTCG,1.33,0.522,0.701,0.212,0.223,0.00328,-0.343,0.168
CCTAGTTGGTCAGGAGGTCACACATCGGATATGA,4.48,4.62,4.11,0.662,4.21,3.39,2.2,2.7
CCGACTGGGGCAGAACGGTTACCATACCATCCGG,0.0428,-0.0938,0.284,-1.04,-0.293,-0.413,-0.791,-0.33
AGAATGAGGTTACCTAAGATCAGGGAAACGCTTG,0.84,2.05,1.65,0.932,2.66,3.93,1.05,0.305
TCTCGTAGATCAAGCAGGTTAAGAAAGCCTGAGT,-0.357,-0.372,-0.369,0.598,-0.0292,0.103,-0.615,-0.12
ATCGACAGGTCGAGGTGAGTATAGAGAAAGGGAA,0.915,1.68,1.89,-0.333,1.22,1.59,0.108,0.0129
CCTCGGAGGACAGTAGGTCAGAGCTGTCCGCTTT,2.39,2.09,2.06,0.0907,0.614,1.43,-0.152,-0.282
CCTTACGGGTCACTCCAGGCTATAGCATCGGAGT,2.51,4.03,4.09,0.95,4.01,4.23,-0.482,0.841
CCGACTGGGGCATAAAGTTACCATAAGCCAGCCC,-0.229,-0.0793,0.0317,0.0675,0.0317,-0.417,-0.689,-0.27
TAGCCCAGGTCATTCAGGGGCCAGTATAGAAAGC,3.34,6.39,4.29,2.4,3.39,3.71,1.48,2
AGAACGAGGGCAACGAGTTGATAGCACGGGTGGC,0.919,1.41,1.74,1.76,0.952,0.99,-0.357,2.5
GCATATAGGTAATACAAGGTGAAAGTTCGATTGT,1.57,0.972,0.602,0.513,1.5,4.27,1.28,0.723
ATCGAAGGGTCGACGAGGTGAGTATACACCGTTT,1.42,2.38,2.29,0.234,2.33,2.86,0.22,0.636
TATCCAGGGTCAAAGGCCAGAGTACGAATGTCGA,3.6,5.88,5.26,2.94,7.51,3.75,1.3,3.46

Sequence,PBM binding z-score [1],PBM binding z-score [2],PBM binding z-score [3],PBM binding z-score [4],PBM binding z-score [5],PBM binding z-score [6],PBM binding z-score [7],PBM binding z-score [8]
TAGCCTAGGTCATTGGGCAAGTATAGTACGCATC,2.69,3.66,4.09,1.86,2.94,2.63,0.731,1.44
GCCACTGGGGCATCAGCAGGTTACCATAACTTAA,0.865,0.714,0.439,-0.45,0.212,0.803,-0.0926,-0.602
GCTAGTTGGTCAGTAAAAGGTCACACCCCGGTCG,5.28,5.17,4.3,0.0893,4.86,3.57,2.15,1.43
CATATTAGTTGACCATAAGGGCAACCGAAGCTCG,2.07,1.61,1.37,0.612,0.942,1.95,1.35,1.14
ATATGTAGGTTAAGGGTAATTCAGGTTGGTTCGC,1.56,1.13,1.08,0.754,1.64,2.43,1.45,1.89
CGAAGTAGGTCATCCAGGACAGTGAATACATTGA,3.03,4.24,4.88,2.13,3.36,3.64,1.46,2.37
CCTTAAGGGTCAAGGTTATAGCACGGGTGGTACG,4.66,6.46,6.85,2.7,6.61,3.66,1.03,2.39
GGAACGAGGGGAAAGTTGATAGCATCTGTCGACG,0.0344,0.0991,0.188,0.287,0.258,0.0347,-0.259,-0.402
ACTCGGAGGACAAAGGACAGAGCTACGCCAGTGA,1.11,1,1.64,0.398,0.0489,0.569,-0.18,-0.184
AATACAGGGTCCCTAGGCCAGAGTAGGTACGAAT,-0.162,0.119,0.25,-0.442,0.211,0.106,-0.229,0.0969
ACAGACAGGTGAGTGAAGGTAACTCGGCTGGACG,0.0831,0.0852,0.044,-0.351,0.256,1.38,-0.708,-0.648
GCTAGCAGGCCATTTGGGTCACTAAATGACGGGC,1.76,0.89,1.18,-0.318,0.776,1.68,0.196,0.0959
CCAGACGGGTGAGAAGGTAACTCAGCCTCGATTA,-0.188,0.0516,0.0574,-0.845,0.0255,-0.158,-0.508,-0.29
AGAATGAGGTTATTAAGATCAGGGATTTGCGGTC,0.902,1.19,1.05,1.96,1.76,2.29,0.681,1.2
TCTTGTAGATCAGCAGGTAAAGAAAGCTGGCCAA,-0.48,-0.342,-0.709,0.623,0.124,-0.108,-0.515,-0.431
ATACCAAGGTGATCGTGAAGTCGTTGATACTAAC,0.398,0.416,0.171,0.398,0.357,1.01,0.796,0.18
AGAATGAGGTTATTAAGATCAGGGTATTGCGGTC,0.948,1.09,0.753,1.79,1.62,2.17,0.854,1.29
ATTTGTAGGTTAGCTGGGGTCATTCAGACTAGGC,4.03,4.33,2.95,2.56,5.57,5.34,3.84,4.65
CGAACTAGGTCAAAGGTCAAAGTCGAGCCAACCA,5.24,8.9,7.55,3.33,10.3,4.58,1.53,3.66
AGTATGAGGTTACCAAAGATCAGGGAAACGCTTG,1.09,2.17,1.83,0.98,2.63,2.87,0.98,0.48
CGAAGTAGGTCAAGGACAGTGAATCTCCGCACGC,3.17,3.94,4.66,1.45,2.92,3.07,1.51,0.462
ATATGAAGGTTACATCCGGGTCATTCAGGCTATG,3.52,4.75,2.62,1.08,3.74,4.11,2.47,2.96
GATACTGGGTCAGCTAGAGGCCAGAGTATGGAAA,2.73,5.04,3.76,-0.654,1.82,1.75,-0.395,0.0442

Sequence,PBM binding z-score [1],PBM binding z-score [2],PBM binding z-score [3],PBM binding z-score [4],PBM binding z-score [5],PBM binding z-score [6],PBM binding z-score [7],PBM binding z-score [8]
GCTCCTAGGTCAACTGATGGTCAGCTAAAGCTCG,3.8,5.76,5.88,2.02,3.77,3.15,1.7,0.601
TCCGACAGGTGAAGGTAACTCAGGTACGCAGTCG,0.334,0.325,0.374,0.258,0.788,1.3,-0.0593,0.0508
GGGACGAGGGCAAGTTGATAGCAGAGTTTGATGG,1.99,1.89,2.46,2.62,1.06,1.61,0.723,2.05
CGAACTAGGTCATCCATGACAGTGAATACATTGA,2.92,4,4.72,2.04,2.97,2.84,0.683,1.17
ACTAGCAGGCCAAGGGTCAATCAAGATTAGTCCG,3.46,4.36,3.8,0.567,4.62,2.76,-0.086,0.551
CTCGAAAGGTCGTTCTCAGGTGAGTATACCAAAC,2.86,5.28,3.33,3.44,4.39,4.46,1.46,2.59
ATATGTTGGTTATCGGGTCATTCAGTTTGCGCAT,2.89,2.24,1.97,1.61,2.56,3.26,3.07,4
CGTCCAAGGTCGTAGGAGGTCAGTGAAGACAGAT,4.07,4.63,4.14,2.43,4.36,4.89,1.61,2.85
AGAATGCGGTTATTAAGATCAGGGAATTGCGGTC,-0.19,-0.0734,0.152,-0.072,-0.0867,-0.0645,-0.416,-0.264
TTACCCAGGTGAGCTGAGGTCGTTGATCCAACTC,1.17,0.816,0.509,-0.172,1.19,4.32,1.8,2.27
AGTCAAAGTTCACCAGGTAACGTAAGATTCAGCT,4.3,6.02,6.53,4.1,5.25,2.88,0.769,4.32
CGTCAAAGTTCAATGTAACGTAACAGAAAGCAGC,3.56,4.82,5.45,4.69,3.78,1.64,-0.0537,3.96
ATCGCTAGGTAACAAGTTCAGTGAAAGAGAGGAC,1.42,1.07,0.968,0.533,0.504,1.08,0.174,2.02
TCTATTAGTTGATTAGGCCAACCGAAACAGCGGA,0.54,0.339,0.554,1.35,0.635,0.691,0.713,0.253
CCGACTGAGGCAAGGTTACCATAACGCACAGCCA,1.01,0.557,0.458,0.18,0.97,1.26,0.413,0.118
CGAACTAGGTCAGAACGGGACAGTGAAGGATGAT,1.83,2.2,2.96,0.435,1.15,2.84,-0.119,-0.321
CGTCCAACGTCAGAGAGGTCAGTGAATGCCGAGT,3.88,2.75,3.06,0.53,2.32,2.39,0.645,1.67
TGAATGAGGTTATGAGATCAGGGAACGTTGCAAA,0.266,1.6,1.13,0.145,2.19,1.95,0.132,0.305
ACTATTAGTTGAGACGTGGGCAACCGATAGGTTG,-0.524,-0.179,0.239,-0.00277,-0.275,-0.642,-1.02,-0.369
GCTTGTAGATCAAGGGTAAGAAAGACTAAGCTAA,-0.585,-0.317,-0.393,-0.509,-0.00933,-0.138,-0.974,-0.486
ACAGACAGGTGATGAAGGGAACTCAGGCTATCAT,0.0495,0.231,0.46,-0.425,0.238,0.341,-0.114,-0.128
CCTACTGGGCCAACAGGTCATTGATATCAACGTT,2.5,2.56,2.13,0.159,1.91,1.63,0.207,0.761
